# Assay results as given in PubChem BioAssay (NCATS).
# Records with an inconclusive call do not appear. Entries that show only a call come without a potency. Values without a mark were called inactive. Activity calls are given as the source filed them. Calls follow the shape of the dose curve; as a rule, active = well fitted cell-killing curve with a large enough effect; inconclusive = small, poorly fitted or top-dose-only effect, or effect the other way; inactive = flat fitted curve, though single readings scatter.
# Test system: SKOV3
# Assay: Primary qHTS to identify gynecologic anti-cancer compounds using libraries of approved drugs and bioactive compounds (AID 1345084); also: nearly all actives have a fitted effect of over 55% in size
# Settings: Gynecologic cancer cell panel viability, ATPlite luminescence, 48 h; series mostly up to 57.5 µM
# Outline: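 Five-concentration response, 48 h; readout is ATP-driven luciferase luminescence.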
SMILES,Potency,"activity change, negative = cytotoxicity"
COc1ccc(N2CCN(CCCNC(=O)Cn3c(=O)c4cccn4c4c(C)ccnc43)CC2)cc1,inactive,–
OC[C@@]1(O)CO[C@H](OC[C@H]2O[C@@H](OC(CCCCc3ccc(O)cc3)CCc3ccc(O)cc3)[C@H](O[C@H]3OC[C@](O)(CO)[C@H]3O)[C@@H](O)[C@@H]2O)[C@@H]1O (stereo not given in full),inactive,–
C=Cc1cc2oc(-c3ccc(O)c(F)c3)nc2cc1O,inactive,–
C=C(C)C1CCC2(C(=O)OC3OC(COC4OC(CO)C(O)C(O)C4O)C(OC4OC(C)C(O)C(O)C4O)C(O)C3O)CCC3(C(=O)O)C(CCC4C5(C)CCC(=O)C(C)(C)C5CCC43C)C12 (stereo not given),–,-6.38% [at 11.6 µM]
CC(=O)OC12CC(C)C(OC(=O)c3ccccc3)C1/C=C(/C)C(OC(=O)c1ccccc1)CC(=O)C(C)(C)/C=C/C(C)C2=O (stereo not given),inactive,–
COC(=O)[C@]1(Cc2ccc(O)c(CC=C(C)C)c2)OC(=O)C(O)=C1c1ccc(O)cc1,inactive,–
CC(=O)OCC1OC(O[C@H]2CC[C@@]3(C)C(CC[C@]4(C)C3CC=C3[C@@H]5CC(C)(C)CC[C@]5(C(=O)O)CC[C@]34C)[C@]2(C)CO)C(O)C(O)C1OC1OC(C)C(O)C(OC2OCC(O)C(O)C2O)C1O (stereo not given in full),–,19.9% [at 11.6 µM]
COc1cc(/C=C/C(=O)O)ccc1O[C@@H]1O[C@H](CO)[C@@H](O)[C@H](O)[C@H]1O[C@@H]1OC[C@](O)(CO)[C@H]1O,inactive,–
COc1cc(O)cc2c1C(=O)OC(C)CCCCCCC2 (stereo not given),inactive,–
C=CC(C)(CCC=C(C)C)O[C@@H]1O[C@H](CO)[C@@H](O)[C@H](O)[C@H]1O (stereo not given in full),inactive,–
